Results filed as inconclusive are left out. Calls of active or inactive are those of the source. The call rests on the fitted dose curve; in most records, active means well fitted curve in the direction sought with a large enough effect; inconclusive means small, poorly fitted or top-dose-only effect, or another doubt; inactive means no such curve, though single readings can be large; an effect the other way counts as inactive or inconclusive.
What was measured:
[1] = system: C33A; assay: Primary qHTS to identify gynecologic anti-cancer compounds using libraries of approved drugs and bioactive compounds (AID 1345084); conditions: Gynecologic cancer cell panel viability, ATPlite luminescence, 48 h; series mostly up to 57.5 µM; further: nearly all actives have a fitted effect of over 55% in size; on activity change, negative = cytotoxicity: on the % scale 0 is the no-effect control and ±100 the full control effect
Outline: (§1)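 Five-concentration response, 48 h; readout is ATP-driven luciferase luminescence.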

[2] = system: CAOV3; assay: as above; conditions: Gynecologic cancer cell panel viability, ATPlite luminescence, 48 h; series mostly up to 57.5 µM
Outline: as §1

[3] = system: CASKI; assay: as above; conditions: Gynecologic cancer cell panel viability, ATPlite luminescence, 48 h; series mostly up to 57.5 µM
Outline: as §1

[4] = system: Es-2; assay: as above; conditions: Gynecologic cancer cell panel viability, ATPlite luminescence, 48 h; series mostly up to 57.5 µM
Outline: as §1

[5] = system: HeLa; assay: as above; conditions: Gynecologic cancer cell panel viability, ATPlite luminescence, 48 h; series mostly up to 57.5 µM
Outline: as §1

[6] = system: Hek293T; assay: as above; conditions: Gynecologic cancer cell panel viability, ATPlite luminescence, 48 h, control line for the selectivity index; series mostly up to 57.5 µM
Outline: as §1

[7] = system: JEG-3; assay: as above; conditions: Gynecologic cancer cell panel viability, ATPlite luminescence, 48 h; series mostly up to 57.5 µM
Outline: as §1

[8] = system: PA-1; assay: as above; conditions: Gynecologic cancer cell panel viability, ATPlite luminescence, 48 h; series mostly up to 57.5 µM
Outline: as §1

[9] = system: Tov-21-G; assay: as above; conditions: Gynecologic cancer cell panel viability, ATPlite luminescence, 48 h; series mostly up to 57.5 µM
Outline: as §1

[10] = system: Tov112D; assay: as above; conditions: Gynecologic cancer cell panel viability, ATPlite luminescence, 48 h; series mostly up to 57.5 µM
Outline: as §1

[11] = system: OV90; assay: as above; conditions: Gynecologic cancer cell panel viability, ATPlite luminescence, 48 h; series mostly up to 57.5 µM
Outline: as §1

[12] = system: SKOV3; assay: as above; conditions: Gynecologic cancer cell panel viability, ATPlite luminescence, 48 h; series mostly up to 57.5 µM
Outline: as §1

[13] = qHTS assay to identify inhibitors of the type 1 interferon - major histocompatibility complex class I in skeletal muscle: Counter screen cell viability and HiBit confirmation (AID 1347412); conditions: iHSKM muscle cells + IFN-b, HiBiT or CellTiter-Glo, 24 h; HiBiT; further: nearly all actives have a fitted effect of over 60% in size
Outline: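 CRISPR HLA-B*08:01-HiBit immortalized human myoblasts (C25cl48) stimulated with 4 ng/ml IFN-beta and compounds (12-point 1:3, top 46 uM final) for 24 h at 37 C. Duplicate plates read by HiBit lytic luminescence or CellTiter Glo ATP.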
Potency means the concentration at half of the fitted maximal effect.

Cc1nc2cc(C(=O)NCc3ccccn3)nn2c(C)c1Cc1cccc(Cl)c1
inactive: Potency [1] | Potency [2] | Potency [3] | Potency [4] | Potency [5] | Potency [6] | Potency [7] | Potency [8] | Potency [9] | Potency [10]

COc1cccc(NCCC2(c3ccccc3)CC(C)(C)OC(C)(C)C2)c1
inactive: Potency [1] | Potency [2] | Potency [3] | Potency [4] | Potency [5] | Potency [6] | Potency [11] | Potency [8] | Potency [12] | Potency [9] | Potency [10]

CCNC1(C(N)=O)CCN(c2ncnc3c2nc(-c2ccccc2Cl)n3-c2ccc(Cl)cc2)CC1
inactive: Potency [1] | Potency [2] | Potency [3] | Potency [4] | Potency [5] | Potency [6] | Potency [11] | Potency [8] | Potency [12] | Potency [9] | Potency [10]

C=CC(C)(C)C12CC3C(=O)N4C(CC5(C(C)(C)C=C)c6ccccc6NC45)C(=O)N3C1Nc1ccccc12 (stereo unspecified)
inactive: Potency [1] | Potency [2] | Potency [3] | Potency [4] | Potency [5] | Potency [6] | Potency [11] | Potency [8] | Potency [12] | Potency [9] | Potency [10]

N#Cc1cnc2c(Cl)cc(NCc3cn(CCN4CCCCCC4)nn3)cc2c1Nc1ccc(F)c(Cl)c1
inactive: Potency [1] | Potency [2] | Potency [3] | Potency [4] | Potency [5] | Potency [6] | Potency [7] | Potency [9] | Potency [10]

NC(N)=NC(=O)c1cnn(-c2cccc3ncccc23)c1C1CC1
inactive: Potency [1] | Potency [2] | Potency [3] | Potency [4] | Potency [5] | Potency [6] | Potency [7] | Potency [8] | Potency [9] | Potency [10]

C=CC(C)(O)CC/C=C(\C)C(=O)OC1C(O)C(CO)OC(OC(=O)C23CCC(C)(C)CC2C2=CCC4C5(C)CCC(OC6OC(COC7OCC(OC(C)=O)C(O)C7OC7OC(COC(C)=O)C(O)C(O)C7OC(C)=O)C(O)C(O)C6OC6OCC(O)C(O)C6O)C(C)(C)C5CCC4(C)C2(C)C(O)C3O)C1OC1OCC(OC2OCC(O)C(OC3OCC(O)C(O)C3O)C2O)C(O)C1O (stereo unspecified)
inactive: activity change, negative = cytotoxicity [1] -0.479% [at 6.55 µM] | activity change, negative = cytotoxicity [2] -0.149% [at 6.55 µM] | activity change, negative = cytotoxicity [3] -8.72% [at 6.55 µM] | activity change, negative = cytotoxicity [4] -2.99% [at 6.55 µM] | activity change, negative = cytotoxicity [5] -14% [at 6.55 µM] | activity change, negative = cytotoxicity [6] -1.14% [at 6.55 µM] | activity change, negative = cytotoxicity [7] -2.85% [at 6.55 µM] | activity change, negative = cytotoxicity [12] 0.6% [at 6.55 µM] | activity change, negative = cytotoxicity [9] -26.1% [at 6.55 µM]

C=C1C(=O)OC2/C=C(\C)CC/C=C(\C=O)C(OC)C(OC(=O)C(C)CC)C12 (stereo unspecified)
inactive: Potency [1] | Potency [2] | Potency [3] | Potency [5] | Potency [7] | Potency [11] | Potency [8] | Potency [12] | Potency [10]

c1ccc(-c2ccc(CNc3nc(-c4ccccn4)nnc3-c3ccccc3)cc2)cc1
inactive: Potency [7]
active: Potency [1] 12.6 µM | Potency [2] 8.91 µM | Potency [3] 11.2 µM | Potency [4] 17.8 µM | Potency [11] 7.08 µM | Potency [12] 12.6 µM | Potency [10] 11.2 µM

C=C(C)C(=O)OC1CC(CO)CCC/C(CO)=C/C2OC(=O)C(=C)C21 (stereo unspecified)
inactive: Potency [1] | Potency [2] | Potency [3] | Potency [5] | Potency [7] | Potency [11] | Potency [12] | Potency [10]

NC(=O)c1ccccc1Nc1ccnc(Nc2cccc(O)c2)n1
inactive: Potency [1]
active: Potency [2] 8.91 µM | Potency [3] 12.6 µM | Potency [5] 3.16 µM | Potency [13] 4.97 µM

CC(=O)O[C@H]1[C@@]2(O)C[C@H](C)[C@H](OC(=O)c3ccccc3)[C@@H]2[C@@H](OC(=O)CO)[C@]2(OC(C)=O)C[C@H]3C(=O)C(C)(C)C[C@@H]3[C@@]1(C)[C@H]2OC(C)=O
inactive: Potency [1] | Potency [2] | Potency [3] | Potency [5] | Potency [6] | Potency [7] | Potency [11] | Potency [8] | Potency [12] | Potency [9] | Potency [10]

C=C1CC2[C@@]3(C)C=CC(=O)C(C)(C)C3=C(O)C(=O)[C@@]2(C)C2(C(=O)OC)C(=O)C(C)OC(=O)[C@@]12C (stereo partly specified)
inactive: Potency [1] | Potency [2] | Potency [3] | Potency [4] | Potency [7] | Potency [9] | Potency [10]

CC(=O)Nc1cccc(-c2csc(Nc3cc(C)ccn3)n2)c1
inactive: Potency [1] | Potency [2] | Potency [3] | Potency [5] | Potency [7] | Potency [11] | Potency [9] | Potency [10]

C=C1C(=O)O[C@@H]2/C=C(/C)[C@@H](OC(C)=O)C/C=C(\C)C[C@@H](OC(=O)/C(=C/CO)CO)[C@@H]12
inactive: Potency [1] | Potency [2] | Potency [3] | Potency [5] | Potency [7] | Potency [11] | Potency [8] | Potency [12] | Potency [10]

O=C(CNC(=O)c1cccc(C(F)(F)F)c1)N[C@@H]1CCN(Cc2ccc(Cl)cc2)C1
inactive: Potency [1] | Potency [2] | Potency [3] | Potency [5] | Potency [6] | Potency [7] | Potency [11] | Potency [8] | Potency [9] | Potency [10]

N#Cc1cc(CN2CCC(Nc3ncnc4sc(Cl)cc34)CC2)ccc1F
inactive: Potency [1] | Potency [2] | Potency [3] | Potency [5] | Potency [7] | Potency [10]

CC[C@H](C(=O)Nc1ccccc1N1CCCC1)c1ccccc1
inactive: Potency [1] | Potency [2] | Potency [3] | Potency [6] | Potency [7] | Potency [11] | Potency [8] | Potency [9] | Potency [10]
